In PubChem BioAssay AID1508600 (Functional Genomics Laboratory (NCATS/FGL), 2020):
Among all 53,000 sequences or so, about 3,700 (7%) were called active. Many of the other results were omitted from the sample, so actives are more common in it than they were. Values without a mark were called inactive.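 How the source made its calls: active means gene knockdowns whose robust z-score for IL-1 alpha signal is at least 2 or at most -2, so actives lie on both sides; inactive means the rest.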

Assay: Components of the Cytosolic LPS Sensing Pathway: Gene Identification via Genome-wide siRNA Screen;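 further: robust z of the log signal after scaling to non-targeting control siRNA wells of the plate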
Conditions: RAW264.7 macrophages, IL-1a HTRF, actives lie on both sides, screened at 100 nM (by protocol), cells primed 5 h with Pam3CSK4 first
How it was run: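 RAW264.7 mouse macrophages reverse-transfected with single siRNAs (100 nM final) for 48h, primed with Pam3CSK4 for 5 hours, then transfected with LipidA for 24 hour. Supernatant IL-1a read by HTRF; values normalized to negative-control median, log-transformed robust z-scores.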

First: CCCUAGUGCAGUGAUAACUTT against 1700016D06Rik
Second: CCCAACAAGAGUAUCUAUGTT against Foxh1
The z-score of the first is higher: 0.938 for the first, -0.125 for the second.

First: GGCAUCUCUCCAAUAACCUTT against Fbxw2
Second: GGAUUUCUUCUUAUGAUGATT against Khnyn
The z-score of the first is higher: -1.2 for the first, -1.21 for the second.

First: GCUCAGAAUAUCACAUCAATT against Ppm1b
Second: GCUAAAAUAUUAGGGAAGCTT against Timm29
The z-score of the first is lower: -1.59 for the first, 0.429 for the second.

First: GGAAAGAAAAAUGAAGCUUTT against Tmem167b
Second: GGAUAUCGUUGUUUCUGAGTT against Lmbr1
The z-score of the first is higher: -0.548 for the first, -1 for the second.

First: GGGUGGUGUUCCAUGACAGTT against Ubp1
Second: GGCACAAGAUUAUUUAAGUTT against Tmem68
The z-score of the first is lower: -1.82 for the first, 0.362 for the second.

Compared with GGUUCUAUGCUGAAGGUCATT against Lhfpl2, GGCUUGUGAAUGGAAAUAATT against Hsp90aa1 is lower in z-score: 0.358 for the first, -0.416 for the second.

Compared with CCUUAAGACCGGAUUUUUUTT against Cyp4f14, GGAGUUUGUAUCAAACUUATT against Zcchc8 is lower in z-score: 0.64 for the first, 0.0121 for the second.

First: GGUAAUGGGAGCUAGUUUATT against 6330549D23Rik
Second: CCGAGGACUAUUUGAAACGTT against Mrtfa
The z-score of the first is higher: -0.259 for the first, -1.46 for the second.

First: GGAUUUGAGUUGAAGCGUGTT against Zscan20
Second: GGUGGUAAAUCGAAUUGUUTT against Tmem185b
The z-score of the first is higher: -0.129 for the first, -0.171 for the second.

Compared with GGCUGGCUAUAAGAAAAAATT against Mrpl35, GGCCACAGGAAGUCAGUUATT against Gsk3b is lower in z-score: -0.646 for the first, -1.23 for the second.

Going from GCCAACCAUCAGUUUAUACTT against Mboat1 to GGUUAGUAGUCUUCUUAUCTT against Olfr1173, the z-score rises from -0.31 to 0.291.

Going from CGCACAGAGAAUAAGGGAATT against Tcta to CCUGAUGCACUACUCGUCUTT against Dmbx1, the z-score falls from 0.843 to -0.131.

First: GGUCAACUAGCAGAAACCATT against Adgrv1
Second: CCGUAGAGAUCAACAACACTT against Npepl1
The z-score of the first is lower: -1.84 for the first, 0.799 for the second.

First: GGACUCCUUCCACCACAAUTT against Aifm2
Second: CCCUAUUUGUCAGCGGUCUTT against Rbpms
The z-score of the first is higher: -0.2 for the first, -1.94 for the second.

First: GCCUUAAGAGAUGUAUUUCTT against Vmn1r33
Second: GGAGGAAAUGAUGAUUUUCTT against Kbtbd2
The z-score of the first is lower: -0.042 for the first, 0.283 for the second.

Going from GGUACAUCUAUUUCUUGUUTT against Ncam2 to GGACUGUACUAUGGCUCUCTT against Nt5m, the z-score rises from -1.2 to 0.135.

Going from “GGGAGGAGAGUGAUUGAGATT against A730013G03Rik” to CCAACAAAUUCUGGUGGGATT against Ccdc84, the z-score falls from 0.682 to 0.578.

Compared with GGAGUACCUGUGGUGCAUUTT against Ahcy, CCGAAGUCAACUAAACUUATT against Rmc1 is higher in z-score: 0.213 for the first, 0.732 for the second.

First: GGACAACUUCAACAGCACUTT against Rab13
Second: CGUAGAGCUCAGAGAAUUCTT against Dhx58
The z-score of the first is lower: -1.31 for the first, 0.614 for the second.

Going from GCGAAUGAUAUGUAUCAGATT against Pik3r1 to ACCUUUUCAAAUCUGUGCGTT against Uts2b, the z-score falls from 0.647 to -0.928.

First: GCUCUUGGUCCGUCUUCAGTT against 6030452D12Rik
Second: GGAGUCUUGUAAUGAGCUUTT against Zfp54
The z-score of the first is lower: -1.76 for the first, 0.898 for the second.

Compared with CCCUCAAAGUCAUUUCAAATT against Cfap43, CCUUCCUACCGGAGAAUGATT against Capn6 is higher in z-score: -1.61 for the first, -0.341 for the second.

Going from GGUUCAACAUGAAAAUGAUTT against Lingo2 to GGCAGCGAUUGACAAAAUGTT against Eefsec, the z-score falls from -0.251 to -0.756.

Going from GGUCGUGAUAAACAUAUCATT against Cep85 to GGUCAAUGGCCACAAGUUCTT against Prkce, the z-score rises from -1.1 to 0.421.

Compared with CCAUGAUCGCUAGUGAAGCTT against Mrpl24, GGUGGUGAACUGUUUGACCTT against Pnck is lower in z-score: -0.743 for the first, -1.58 for the second.

First: GCUGACCUUUGUAAGUUAUTT against Ttc17
Second: GGCUAUGCUUCUUUCCUUUTT against Cfhr1
The z-score of the first is lower: -0.369 for the first, 0.846 for the second.

Compared with GGAGAAGAAAAAGAAGGACTT against Pak1, GAUGGAUCGAACUCUGCACTT against Stard10 is lower in z-score: -0.932 for the first, -0.957 for the second.

Going from GGACCAAGUGGAGAAAGAATT against Nkx6-1 to CCCAGAUGAACAAAUGACCTT against Tceanc, the z-score rises from -0.622 to 0.582.

Compared with GCAUUAUGGAAAGUUGGAGTT against Gabra4, GGAGUGUGAGGUCCUCUCUTT against Sdsl is higher in z-score: 0.915 for the first, 1.85 for the second.

Going from CCGACGAUUCCUGAAGCUATT against Tada3 to GGUGACAGAUUCUUUGAGGTT against Tti2, the z-score rises from -0.275 to 0.704.

Compared with GGUCAGAUUAUGCUUUAGATT against Mrgpre, GCAGAGGGUUUUCCAAGCGTT against Ddx4 is higher in z-score: -0.783 for the first, -0.631 for the second.

Going from GGAAGUGACCUGUCUGAAGTT against Gramd1a to GGACAGCUGGACCUAAAGGTT against Slco4a1, the z-score falls from 0.641 to -0.417.

First: GGAGCUGAUGGUUGAAUGUTT against Ehbp1
Second: GGAUCCUCGGGAGUACAUGTT against Crybg3
The z-score of the first is lower: 0.177 for the first, 0.287 for the second.

Compared with CCAGUAAGUUGCAUUCGAATT against Defb8, CCUCAUUUCCAAACUCAAATT against Fbxw13 is lower in z-score: 0.675 for the first, -0.491 for the second.

Compared with CCACGAGAAGUGGAUAUUATT against Plcxd3, CCUGAACAUGAGUUAAAAGTT against Lmo4 is higher in z-score: -1.1 for the first, 0.156 for the second.

First: GGAUUAGCUCUACAGAAGGTT against Olfr1031
Second: GGAGCUGUUUUUCCACUCCTT against Phlda2
The z-score of the first is higher: 1.67 for the first, -0.337 for the second.

Going from GGUAUGGUUUCUAUAACAATT against Arsj to “GGAAGGUCAUGUGAAUAUCTT against A930002I21Rik”, the z-score falls from 0.814 to -1.6.

Going from “GGCUUUGAGAGUUUGUCACTT against 2410004B18Rik” to GGGAGUUAAACUUCUCUGCTT against Tlr13, the z-score rises from -1.62 to -0.0637.

Compared with GGGUCAGUGUGGAGAGUACTT against Col13a1, GGAUGAAUGGAAUUUACUGTT against Fbh1 is lower in z-score: 0.679 for the first, 0.406 for the second.

Going from GGGAAAAGUGGUAAAUUAUTT against Shprh to GGAAGACAAGGUUUUAGCUTT against Ulbp1, the z-score rises from 0.194 to 1.92.

Compared with GGUUCAUGAAUGACAAACUTT against Sult4a1, GGUGUUUAAUAAUGUUGUCTT against Olfr976 is lower in z-score: 0.383 for the first, -0.27 for the second.

First: CCCAAUGACAAUAAAGACCTT against Mmp25
Second: GGUAAGAGGAUCCAAGGUGTT against Fam131a
The z-score of the first is lower: -0.936 for the first, 0.0909 for the second.

In the case of GGUUCUGGUUUAGAUGCUATT against H2aw, the z-score was 2.36 (active).
In the case of GGAGAUAGGAUUGCUUGCATT against Mthfd1l, the z-score was -2.3 (active).
For GGAGCUGUCCAGGUUUAUUTT against Psmd6, the z-score was -2.72 (active).
With GCAUAGAAACCAUGCACAUTT against Acot2 the z-score was 3.28 (active).
For GGCUUGAAGAUGUCUAUGATT against Aptx, the z-score was -2.19 (active).
With GGCUGAAGAACUCCUACAATT against Dennd1c the z-score was 2.17 (active).
With GGUAAAUGUCUGCUCUGAGTT against Selenok the z-score was -2.53 (active).
For GCACAUAGCAUCCACUCCATT against Gm4793, the z-score was -2.56 (active).
In the case of CCAAGCGAAUGCUGGACAUTT against Cox4i1, the z-score was 3.44 (active).
For GGCGGUACCUCUUCUUCAUTT against Aipl1, the z-score was 2.32 (active).
For CCCUUGCUACAAUGAUGCCTT against Mfge8, the z-score was 2.56 (active).
In the case of GGCUAACCAGAGGAAAAACTT against Rph3a, the z-score was -2.19 (active).
With GGUUGAAAAUGGAAGAGUATT against Mbnl2 the z-score was -2.27 (active).
In the case of GCCAAUUGAGUCGUCUAUCTT against Rps6ka1, the z-score was 2.41 (active).
In the case of CGGCUUGCUACUUUGGAACTT against Gda, the z-score was 2.55 (active).
For GCGUAAGGAAUUGUCUAACTT against Hoxd12, the z-score was 4.05 (active).
In the case of CGUGAUUGAAUCUCAGGAGTT against Spata24, the z-score was -2.14 (active).
With GGAUUAUGUAGAGGCCCAATT against Gngt2 the z-score was -2.63 (active).
For GGCAUAGCUGGUCUGAAGATT against Slc3a2, the z-score was 2.06 (active).
For GCUGGAAGAAAACUUCUAUTT against Jade2, the z-score was 2.49 (active).
In the case of GGUACCGGAGUCUGAAACATT against Drp2, the z-score was -2.53 (active).
In the case of CGUGGAGAGAUCAAUCCCGTT against Adad1, the z-score was -2.01 (active).
With GGGCUUGUAUCUACCAUGGTT against Strbp the z-score was 2.18 (active).
